Inconclusive results are not listed. For some of these results: Potency and affinity values are given separately. Active and inactive are the calls of the source. Unless noted, no rule for the calls is given here.
Experiments:
[1] = target: ATP-dependent translocase ABCB1 (Homo sapiens) (UniProt P08183); assay: MDR1 (ABCB1) efflux transporter inhibition, cell-based (AID 377; in the data active = fluorescence slope change above about 50%); conditions: MDR1-expressing cells, fluorescent substrate accumulation slope; stronger effect = higher value; concentration not given here
[2] = polyglutamine-triggered caspase-3 activation inhibitors, cell-based (AID 1583); conditions: polyglutamine-induced caspase-3 activation, cell assay; stronger effect = higher value;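 tested at 10 µM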
[3] = suppressors of polyQ aggregation in yeast, 75Q-TubU reporter (AID 1593); conditions: Yeast 75Q polyglutamine aggregation reporter
[4] = rescue of polyQ-huntingtin neuronal dysfunction in worms, whole organism, C. elegans mechanosensory neurons, N-terminal huntingtin (AID 1599); conditions: touch response, stronger effect = higher value
[5] = inhibitors of mitochondrial cytochrome c release, biochemical, purified mitochondria (AID 1603); conditions: stronger effect = lower value;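 also: mouse liver mitochondria challenged with calcium chloride; signal normalized to the plate average as 100%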
[6] = inhibitors of polyQ protein aggregation (AID 1604); conditions: polyglutamine-induced protein aggregation inhibition assay; stronger effect = higher value; tested at 2.5 µM
[7] = enhancers of glutamate uptake in motor neurons, MN-1 cell line (AID 1612); conditions: MN-1 motor neuron cells, stronger effect = higher value;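 also: tested at 1 µM final; 0% = mean of DMSO vehicle wells on each plate; positive means more glutamate uptake than control and negative means less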
[8] = reducers of polyQ inclusions in PC12 cells, cell-based, NGF-treated PC12, GFPQ80 (AID 1614); conditions: PC12 NGF-treated GFP-polyQ80 inclusion reduction;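 also: lower means fewer inclusions and 0 means no inclusions at all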
[9] = suppressors of polyglutamine aggregation in yeast, 75Q-TubH (AID 1616); conditions: S. cerevisiae 75Q-TubH polyglutamine aggregation suppression; stronger effect = higher value
[10] = hESC survival regulators, cell-based (AID 493140); conditions: human embryonic stem cell survival screen; stronger effect = higher value;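 also: cells exposed to compounds for four days before counting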
[11] = circadian clock period modulators, cell-based, LOPAC library, luminescence reporter (AID 2774); conditions: circadian reporter cells, at 7 µM, actives lie on both sides;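 also: values are relative to mean of DMSO wells on each plate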

Chain of ATP-dependent translocase ABCB1 (Homo sapiens) (P08183 whole entry, looked up): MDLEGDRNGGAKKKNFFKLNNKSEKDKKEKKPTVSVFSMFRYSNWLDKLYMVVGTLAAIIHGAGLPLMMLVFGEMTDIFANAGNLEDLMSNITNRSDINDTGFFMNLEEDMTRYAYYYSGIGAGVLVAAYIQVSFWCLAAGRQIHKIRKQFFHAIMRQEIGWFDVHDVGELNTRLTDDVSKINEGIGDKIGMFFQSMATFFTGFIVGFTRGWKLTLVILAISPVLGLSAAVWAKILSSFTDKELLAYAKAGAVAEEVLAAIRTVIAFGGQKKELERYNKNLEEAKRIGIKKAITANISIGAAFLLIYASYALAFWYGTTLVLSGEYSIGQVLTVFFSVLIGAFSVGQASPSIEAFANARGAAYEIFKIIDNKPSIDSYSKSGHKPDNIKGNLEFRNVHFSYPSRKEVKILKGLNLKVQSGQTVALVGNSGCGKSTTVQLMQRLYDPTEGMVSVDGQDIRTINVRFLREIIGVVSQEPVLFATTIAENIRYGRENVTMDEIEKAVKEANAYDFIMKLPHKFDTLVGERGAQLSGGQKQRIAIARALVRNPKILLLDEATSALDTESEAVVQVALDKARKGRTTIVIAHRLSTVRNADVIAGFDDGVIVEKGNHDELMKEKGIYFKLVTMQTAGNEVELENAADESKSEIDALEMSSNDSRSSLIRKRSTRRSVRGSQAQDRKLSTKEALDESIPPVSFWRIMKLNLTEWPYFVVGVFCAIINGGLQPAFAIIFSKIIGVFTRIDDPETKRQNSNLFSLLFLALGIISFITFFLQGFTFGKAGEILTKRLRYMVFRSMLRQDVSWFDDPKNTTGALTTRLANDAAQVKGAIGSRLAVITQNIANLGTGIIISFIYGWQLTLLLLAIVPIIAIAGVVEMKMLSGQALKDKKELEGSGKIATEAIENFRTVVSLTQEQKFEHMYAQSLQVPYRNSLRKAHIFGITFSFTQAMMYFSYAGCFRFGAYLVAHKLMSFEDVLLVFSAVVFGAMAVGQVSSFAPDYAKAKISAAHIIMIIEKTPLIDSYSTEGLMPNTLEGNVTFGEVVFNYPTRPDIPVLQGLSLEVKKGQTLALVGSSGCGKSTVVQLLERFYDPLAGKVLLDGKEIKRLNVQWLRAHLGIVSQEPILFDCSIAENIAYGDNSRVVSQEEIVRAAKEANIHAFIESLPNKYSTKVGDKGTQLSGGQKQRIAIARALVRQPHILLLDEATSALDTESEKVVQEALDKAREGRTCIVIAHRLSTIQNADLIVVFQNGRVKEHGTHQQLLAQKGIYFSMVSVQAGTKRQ

Row | SMILES | fluorescence slope change [1] | inhibition [2] [%] | score [3] | rescue above control [4] | cytochrome c release ratio [5] | inhibition of aggregation [6] [%] | glutamate uptake change [7] [%] | inclusion score [8] | aggregation suppression score [9] | survival [10] | period change [11]
1 | O=C(COc1ccc(Cl)cc1)N1CCN(Cc2ccc3c(c2)OCO3)CC1 | 134% (active) | 60.9 | 1.15 | 29.5 | 1.17 | 63.9 | 0.58 | 2.5 | 1.39 | 7.17 (inactive) | –
2 | c1ccc(CN(CC2=NCCN2)c2ccccc2)cc1 | 118% (active) | 9.99 | 1.33 | -13.1 | 1.08 | 71.4 | 16 | 2 | 1.29 | 15 (inactive) | –
3 | CO[C@]12C[C@@H](COC(=O)c3cncc(Br)c3)CN(C)[C@@H]1Cc1cn(C)c3cccc2c13 | 159% (active) | 2.79 | 0.99 | 12.5 | 0.85 | 65.4 | 6.29 | 2 | 1.56 | 7.92 (inactive) | –
4 | NCCCC[C@H](N[C@@H](CCc1ccccc1)C(=O)O)C(=O)N1CCC[C@H]1C(=O)O | 60.6% (active) | -0.18 | 0.98 | -7.67 | 1.03 | 45.6 | 1.96 | 2 | 0.836 | 16.8 (inactive) | –
5 | CCOC(=O)c1ccc(N)cc1 | 53.5% (active) | -9.37 | 1.06 | -11.4 | 0.65 | 53 | 13.1 | 1.5 | 1.18 | 3.58 (inactive) | –
6 | N[C@@H](Cc1ccc(O)c(O)c1)C(=O)O | – | -16.6 | 1.55 | 6.71 | 0.96 | 83.3 | -2.7 | 2 | 1.67 | 9.67 (inactive) | 0.105 h (inactive)
7 | COc1c2occc2c(OC)c2c(=O)cc(C)oc12 | 54.2% (active) | 3.52 | 0.76 | 0 | 1.14 | 63.2 | -7.03 | 2 | 0.597 | 22.1 (inactive) | –
8 | CC(C)(Sc1cc(C(C)(C)C)c(O)c(C(C)(C)C)c1)Sc1cc(C(C)(C)C)c(O)c(C(C)(C)C)c1 | 6.4% (inactive) | -32.2 | 0.29 | -10.5 | 0.46 | 23.1 | -0.51 | 2 | 0.634 | 7.33 (inactive) | –
9 | Cn1c(=O)c2c(ncn2CCO)n(C)c1=O | 50.2% (active) | -0.98 | 1.29 | -7.41 | 1.08 | 56.7 | 2.77 | 2 | 1.2 | 29.2 (inactive) | –
10 | CN1CCC(OC(c2ccccc2)c2ccccc2)CC1 | 7.9% (inactive) | -34.9 | 1.74 | -9.83 | 1.09 | 81.6 | 17.3 | 2 | 1.27 | 4.58 (inactive) | –
11 | NC(N)=NCCN1CCCCCCC1 | 125% (active) | 22.4 | 1.49 | -4.52 | 1.17 | 35.2 | -19.4 | 2 | 1.06 | 13.9 (inactive) | –
12 | CC(=O)NO | 25.2% (inactive) | 31.8 | 1.13 | -5.59 | 0.77 | 58.3 | 11.3 | 2 | 1.09 | – | –
13 | Cc1ccccc1N1C(=O)c2cc(S(N)(=O)=O)c(Cl)cc2NC1C (configuration not stated) | 79.4% (active) | 19.1 | 1.21 | 6.73 | 0.86 | 4.55 | 2.13 | 2 | 1.18 | 25.6 (inactive) | –
14 | Cc1ccnc(NS(=O)(=O)c2ccc(N)cc2)n1 | 18.7% (inactive) | 3.68 | 0.98 | 11.1 | 0.88 | 38 | -29.5 | 2 | 1.19 | 6.5 (inactive) | –
15 | C[N+]1(CCCCC[N+]2(C)CCCC2)CCCC1 | – | -38.1 | 1.14 | 1.54 | 0.89 | 49 | 1.85 | 2 | 1.31 | 22.2 (inactive) | 0.04 h (inactive)
16 | CC(C)(Oc1ccc(CCNC(=O)c2ccc(Cl)cc2)cc1)C(=O)O | 88.6% (active) | -1.59 | 1.19 | -10.8 | 0.96 | 61 | 8.93 | 2 | 1.44 | 15.2 (inactive) | –
17 | O=C(O)c1ccccc1C(=O)Nc1ccc(S(=O)(=O)Nc2nccs2)cc1 | 52.9% (active) | -4.35 | 1.11 | -3.35 | 0.81 | 12.9 | 2.49 | 2 | 1.17 | 11.2 (inactive) | –
18 | Cc1onc(-c2ccccc2Cl)c1C(=O)N[C@@H]1C(=O)N2[C@@H]1SC(C)(C)[C@@H]2C(=O)O | 68% (active) | -3.1 | 1.4 | 1.76 | 1.27 | 77 | -4.39 | 2 | 1.08 | 24.6 (inactive) | –
19 | CC(C)(Oc1ccc(Cl)cc1)C(=O)O | 21.7% (inactive) | 17.7 | 1.27 | 11.6 | 1.13 | 38.2 | 12.1 | 2 | 1.01 | 4.75 (inactive) | –
20 | Cc1c(NC(=O)c2cccnc2)c(=O)n(-c2ccccc2)n1C | 25.2% (inactive) | 13.7 | 1.39 | -0.65 | 0.9 | 85.9 | -15.2 | 2 | 1.3 | 16.6 (inactive) | –
21 | CCCCOc1ccc(CC(=O)NO)cc1 | 103% (active) | -8.34 | 1.21 | -4.19 | 1.09 | 43.1 | 0.25 | 2 | 1.14 | 12.2 (inactive) | –
22 | COc1ccccc1OCC(O)CO (configuration not stated) | 12.6% (inactive) | -27.7 | 0.87 | -10.8 | 1.15 | 58.9 | -12.9 | 2 | 0.924 | 4.75 (inactive) | –

Row | SMILES | fluorescence slope change [1] | inhibition [2] [%] | score [3] | rescue above control [4] | cytochrome c release ratio [5] | inhibition of aggregation [6] [%] | glutamate uptake change [7] [%] | inclusion score [8] | aggregation suppression score [9] | survival [10] | period change [11]
23 | Nc1ccc(S(=O)(=O)Nc2ccccn2)cc1 | 12.6% (inactive) | -3.18 | 1.17 | 5.7 | 0.88 | 24.2 | -8.49 | 2 | 1.05 | 9.08 (inactive) | –
24 | CN(C)CCC(c1ccccc1)c1ccccn1 (configuration not stated) | – | 12.1 | 1.44 | -9.39 | 1 | -15.2 | 24.1 | 2 | 1.23 | 15 (inactive) | -0.08 h (inactive)
25 | Cn1cnc2c1c(=O)[nH]c(=O)n2C | – | 30.4 | 1.43 | -0.5 | 0.76 | 28.1 | -19.3 | 1.5 | 1.09 | 3.33 (inactive) | -0.055 h (inactive)
26 | C[N+]12CCC(CC1)C(OC(=O)C(O)(c1ccccc1)c1ccccc1)C2 (configuration not stated) | 27.6% (inactive) | 10.9 | 1.31 | 14.7 | 1.79 | 73.8 | -0.25 | 2 | 1.21 | 4.17 (inactive) | –
27 | COc1ccc(NS(=O)(=O)c2ccc(N)cc2)nn1 | -40.8% (inactive) | 24 | 1.56 | 12.3 | 0.95 | -3.03 | 8.78 | 2 | 1.18 | – | –
28 | CC(=O)Nc1ccc(O)cc1 | 29.1% (inactive) | -1.78 | 1.1 | 12.7 | 1.05 | 74.9 | -4.6 | 2 | 1.73 | 5.25 (inactive) | –
29 | COc1cnc(NS(=O)(=O)c2ccc(N)cc2)nc1 | 9.5% (inactive) | 4.47 | 1.34 | -2.23 | 0.79 | 77.5 | -0.58 | 2 | 1.45 | 4.42 (inactive) | –
30 | O=C(O)c1ccccc1Nc1cccc(C(F)(F)F)c1 | 92.3% (active) | -0.73 | -0.37 | 3.52 | 1.3 | 73.1 | -15.4 | 2 | -0.092 | 25.2 (inactive) | –
31 | OC(CCN1CCCCC1)(c1ccccc1)c1ccccc1 | 18.2% (inactive) | 19.5 | 1.21 | 10.4 | 1.45 | 65 | -4.45 | 2 | 1.43 | 3.42 (inactive) | –
32 | CCCCOc1ccc(OCCCN2CCOCC2)cc1 | 29.5% (inactive) | 9.28 | 1.09 | 8.67 | 0.73 | 65 | 6.69 | 2 | 1.24 | 2 (inactive) | –
33 | CCCN(CCC)C(=O)C(CCC(=O)O)NC(=O)c1ccccc1 (configuration not stated) | – | 14.9 | 1.14 | -3.65 | 1.15 | 68.3 | 11.9 | 1 | 1.2 | 19.6 (inactive) | 0.02 h (inactive)
34 | CCOc1ccc(Cc2nccc3cc(OCC)c(OCC)cc23)cc1OCC | 86.8% (active) | 34.8 | 1.54 | -2.91 | 1.13 | -10.6 | 33.7 | 2 | 1.07 | 5.17 (inactive) | –
35 | Cc1c(N(C)CS(=O)(=O)O)c(=O)n(-c2ccccc2)n1C | 12.6% (inactive) | -33.9 | 1.22 | 6.62 | 0.55 | 94.4 | -8.12 | 2 | 1.09 | 3.25 (inactive) | –
36 | COc1ccc2c(c1)c(CC(=O)OCC(=O)O)c(C)n2C(=O)c1ccc(Cl)cc1 | 79% (active) | -2.12 | 0.67 | 4.6 | 1.11 | 77.8 | -11 | 2 | 0.866 | 19.2 (inactive) | –
37 | O=C(Cn1ccnc1[N+](=O)[O-])NCCO | 10% (inactive) | -0.7 | 1.21 | -3.38 | 0.82 | 62.1 | 16.4 | 2 | 0.925 | 5.17 (inactive) | –
38 | CC1(C)OC(=O)NC1=O | 19.4% (inactive) | -3.41 | 1.47 | 14.1 | 0.85 | 33.3 | 12.7 | 2 | 1.01 | 9.33 (inactive) | –
39 | NS(=O)(=O)c1cc2c(cc1Cl)NC(C(Cl)Cl)NS2(=O)=O (configuration not stated) | 24.8% (inactive) | 12.2 | 1.03 | 12.5 | 1.13 | 79.6 | -0.6 | 2 | 1.17 | 3.33 (inactive) | –
40 | CC(=O)NS(=O)(=O)c1ccc(N)cc1 | – | 11.3 | 1.36 | -14.1 | 1.02 | 48.5 | 16.9 | 2 | 1.16 | 17.3 (inactive) | –
41 | NCC1CCC(C(=O)O)CC1 (configuration not stated) | 64.7% (active) | -11.3 | 1.25 | 8.04 | 0.77 | 74.7 | 10.5 | 2 | 1.21 | 17.8 (inactive) | –
42 | CCN(CC)CCNC(=O)c1cc(Br)c(N)cc1OC | 8.5% (inactive) | 15.4 | 1.41 | 5.76 | 0.92 | 24.2 | -4.45 | 2 | 1.35 | 5.42 (inactive) | –
43 | CC1CCc2cc(F)cc3c(=O)c(C(=O)O)cn1c23 (configuration not stated) | 50.2% (active) | 4.46 | 1.12 | -5.46 | 1.29 | 44.4 | 3.94 | 2 | 0.905 | 26.8 (inactive) | –

Reference: PubChem BioAssay
